We go through eight compounds from PubChem BioAssay (NCI).

SMILES strings stand for the structures. Compounds without any hit were thinned out: in the full panel of roughly 83,000, 20% have a hit.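 Single-dose data. Exposure time 48 hours. Values below 10 considered active.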 Unmarked numbers belong to inactive results. The source made the active and inactive calls.

Test systems include SK-MEL-2 melanoma; EKVX NSCLC; SN12C renal; UO-31 renal; TK-10 renal; ACHN renal; CAKI-1 renal; A498 renal; CCRF-CEM leukemia; MOLT-4 leukemia; SR leukemia; RPMI-8226 leukemia; OVCAR-8 ovarian; OVCAR-5 ovarian; OVCAR-4 ovarian; SK-OV-3 ovarian; IGROV1 ovarian; OVCAR-3 ovarian; HS 578T breast; NCI/ADR-RES ovarian.
Assay in all cases: NCI-60 one-dose screen, 48 h (100 = growth as untreated, 0 = no growth, -100 = all killed)
What all share (conditions): 10 µM unless noted

With `COc1cccc(C2C(C#N)=C(N)Oc3c2ccc2ccccc32)c1` (stereo not given), the growth was 40% in the assay with SK-MEL-2 melanoma; 53.1% with EKVX NSCLC; 24.2% in the assay with SN12C renal; 43% with UO-31 renal; 62% in the assay with TK-10 renal; 25.8% in the assay with ACHN renal. The growth in the assay with CAKI-1 renal is 30.1%; in the assay with A498 renal, 45.1%; with CCRF-CEM leukemia, 8.64% (active); in the assay with MOLT-4 leukemia, 12.3%; in the assay with SR leukemia, 18.1%; with RPMI-8226 leukemia, 20.7%. For the same compound, the growth with OVCAR-8 ovarian is 21.4%; in the assay with OVCAR-5 ovarian it was 40.5%; in the assay on OVCAR-4 ovarian, 66.2%; with SK-OV-3 ovarian, 40.1%; in the assay on IGROV1 ovarian, 18.3%; in the assay on OVCAR-3 ovarian, -8.8% (active). Also, the growth is 52.1% with HS 578T breast and 6.19% (active) with NCI/ADR-RES ovarian.
Turning to `C=C(C)[C@@H]1CC[C@]2(COC(=O)c3cccnc3)CC[C@]3(C)[C@H](CC[C@@H]4[C@@]5(C)CCCN(C(=O)c6cccnc6)C(C)(C)[C@@H]5CC[C@]43C)[C@@H]12`, the growth in the assay on SK-MEL-2 melanoma was 65.3%; with EKVX NSCLC, 49.6%; in the assay with SN12C renal, 38.1%; in the assay on UO-31 renal it was 35.9%; in the assay with TK-10 renal it was 51.8%; in the assay on ACHN renal, 29.5%. In addition, the growth was 32.6% in the assay on CAKI-1 renal; 46.7% in the assay with A498 renal; 24.9% in the assay with CCRF-CEM leukemia; 23.6% in the assay on MOLT-4 leukemia; 11.3% with SR leukemia; 14% with RPMI-8226 leukemia. Further, the growth in the assay on OVCAR-8 ovarian is 26.9%; in the assay on OVCAR-5 ovarian, 53.9%; with OVCAR-4 ovarian, 37.6%; with SK-OV-3 ovarian it was 53.1%; with IGROV1 ovarian, 42.8%; in the assay on OVCAR-3 ovarian, 32.9%. The growth was 59% with HS 578T breast and 42.7% in the assay on NCI/ADR-RES ovarian.
As for `CC(=O)c1ccc(Nc2nccc(-c3ccc(Cl)cc3)n2)cc1`, the growth in the assay on SK-MEL-2 melanoma is 98.1%; with EKVX NSCLC it was 99.2%; in the assay with SN12C renal, 100%; with UO-31 renal, 93.1%; in the assay on TK-10 renal, 85.5%; with ACHN renal, 92.3%. Also, the growth in the assay on CAKI-1 renal is 92.6%; in the assay with A498 renal it was 7.16% (active); in the assay on CCRF-CEM leukemia, 84.4%; in the assay with MOLT-4 leukemia it was 83.8%; in the assay with SR leukemia, 58.3%; with RPMI-8226 leukemia it was 93.6%. The growth is 91.7% with OVCAR-8 ovarian; 91.6% in the assay on OVCAR-5 ovarian; 105% in the assay on OVCAR-4 ovarian; 108% with SK-OV-3 ovarian; 103% in the assay on IGROV1 ovarian; 109% in the assay with OVCAR-3 ovarian. The growth is 95% with HS 578T breast and 96.1% with NCI/ADR-RES ovarian.
Regarding `CC(C)(C)n1cc(-c2ccnc(NCCNS(=O)(=O)c3ccc(Br)cc3)c2)c(-c2cccc(O)c2)n1`, the growth in the assay with SK-MEL-2 melanoma is 30.3%; with EKVX NSCLC it was 43.4%; with SN12C renal, 35.7%; in the assay with UO-31 renal it was 22.7%; with TK-10 renal it was 55.6%; in the assay on ACHN renal it was 25%. Further, the growth is 29.1% with CAKI-1 renal; 11.5% in the assay with A498 renal; 27.7% with CCRF-CEM leukemia; 12.9% in the assay with MOLT-4 leukemia; -10.5% (active) in the assay on SR leukemia; 3.61% (active) in the assay with RPMI-8226 leukemia. For the same compound, the growth in the assay on OVCAR-8 ovarian is 35.7%; in the assay on OVCAR-5 ovarian it was 47.5%; in the assay with OVCAR-4 ovarian, 42.8%; in the assay with SK-OV-3 ovarian, 53.2%; in the assay with IGROV1 ovarian, 40.4%; in the assay with OVCAR-3 ovarian it was 38.6%. Also, the growth in the assay with HS 578T breast was 16.8%; in the assay on NCI/ADR-RES ovarian, 33%.
Regarding `O=[N+]([O-])c1ccc(N/N=C\c2cc(Cl)ccc2O)nc1`, the growth in the assay with SK-MEL-2 melanoma is 44.3%; in the assay with EKVX NSCLC, 31%; in the assay on SN12C renal, 39.3%; in the assay on UO-31 renal it was 8.96% (active); in the assay on TK-10 renal, 107%; with ACHN renal, 17.6%. In addition, the growth was -14.1% (active) in the assay with CAKI-1 renal; 106% in the assay with A498 renal; 19.1% in the assay on CCRF-CEM leukemia; 13.8% in the assay on MOLT-4 leukemia; 10.6% in the assay on SR leukemia; 40.8% with RPMI-8226 leukemia. The growth in the assay on OVCAR-8 ovarian is 32.9%; with OVCAR-5 ovarian, 88.8%; in the assay on OVCAR-4 ovarian it was 36.1%; in the assay with SK-OV-3 ovarian it was 46.6%; in the assay with IGROV1 ovarian, 30.4%; in the assay on OVCAR-3 ovarian, 48.5%. In addition, the growth in the assay with HS 578T breast was 64.2%; with NCI/ADR-RES ovarian, 17.4%.
In the case of `COc1ccc(-c2nc(SCCC(C)C)nc(N/N=C(/C)c3ccc(N)cc3)c2C#N)cc1`, the growth was 109% with SK-MEL-2 melanoma; 93.4% in the assay on EKVX NSCLC; 75.1% in the assay with SN12C renal; 69.3% with UO-31 renal; 104% in the assay with TK-10 renal; 92.9% in the assay with ACHN renal. The growth in the assay with CAKI-1 renal is 81.8%; with A498 renal it was 90.9%; in the assay with CCRF-CEM leukemia, 95.8%; with MOLT-4 leukemia it was 95.4%; in the assay on SR leukemia, 90.2%; with RPMI-8226 leukemia it was 93.3%. The growth is 92.7% in the assay with OVCAR-8 ovarian; 93.7% in the assay with OVCAR-5 ovarian; 101% in the assay on OVCAR-4 ovarian; 89% in the assay with SK-OV-3 ovarian; 79% with IGROV1 ovarian; 99.2% in the assay on OVCAR-3 ovarian. Moreover, the growth in the assay with HS 578T breast was 92.4%; in the assay on NCI/ADR-RES ovarian it was 93.6%.
For the compound `CCCCCCCC/C=C\CCCCCCCCOc1ccc(CC(=O)NCC[N+]2(C)CCCC2)cc1`, the growth in the assay on SK-MEL-2 melanoma is 103%; in the assay with EKVX NSCLC it was 86.1%; in the assay on SN12C renal it was 42.5%; with UO-31 renal, 93.3%; in the assay with TK-10 renal, 38.5%; in the assay with ACHN renal, 84.1%. The growth is 50.9% in the assay with CAKI-1 renal; 86.4% in the assay on A498 renal; 29.5% in the assay on CCRF-CEM leukemia; 68.4% in the assay with MOLT-4 leukemia; 50.3% in the assay on SR leukemia; 58.2% with RPMI-8226 leukemia. In addition, the growth in the assay on OVCAR-8 ovarian is 50.4%; in the assay with OVCAR-5 ovarian, 25%; in the assay on OVCAR-4 ovarian, 62.1%; in the assay on SK-OV-3 ovarian it was 104%; in the assay on IGROV1 ovarian it was -11.8% (active); in the assay on OVCAR-3 ovarian it was 84.3%. The growth was 84.2% in the assay on HS 578T breast and 111% with NCI/ADR-RES ovarian.
On to `CC(C)n1nc(-c2ccc3oc(N)nc3c2)c2c(N)ncnc21`, for which the growth with SK-MEL-2 melanoma is -19.5% (active); in the assay on EKVX NSCLC it was -27.2% (active); in the assay with SN12C renal, 3.13% (active); in the assay with UO-31 renal, -20.9% (active); in the assay with TK-10 renal, -30.4% (active); in the assay on ACHN renal it was -14% (active). In addition, the growth with CAKI-1 renal is 2.4% (active); with A498 renal, -50.4% (active); in the assay with CCRF-CEM leukemia, 11.7%; in the assay with MOLT-4 leukemia, 6.39% (active); with SR leukemia it was 9.35% (active); in the assay on RPMI-8226 leukemia, -6.46% (active). For the same compound, the growth with OVCAR-8 ovarian is -17.5% (active); in the assay on OVCAR-5 ovarian, -9.99% (active); with OVCAR-4 ovarian, -32.2% (active); in the assay with SK-OV-3 ovarian, -32.6% (active); in the assay on IGROV1 ovarian, -27.3% (active); in the assay on OVCAR-3 ovarian, -6.08% (active). Moreover, the growth is -35.8% (active) in the assay on HS 578T breast and -20.6% (active) in the assay on NCI/ADR-RES ovarian.
